Test results reported in PubChem BioAssay (Tox21).
A number with no mark means an inactive call. A call without a number means that no potency is given here. Calls of active or inactive are those of the source. Calls come from the whole dose curve; as a rule, active = well fitted curve in the direction sought with a large enough effect in the repeat runs; inconclusive = weak or mixed curves; inactive = flat fitted curve, though single readings scatter.

Experiment: qHTS assay to test for compound auto fluorescence at 460 nm (blue) in HepG2 cells (AID 720687)
Conditions: autofluorescence 405/460 nm, 1 h; series mostly up to 91.3 µM
Description: U.S. Tox21 Program National Center for Advancing Translational Sciences [NCATS] NIH Chemical Genomics Center [NCGC] U.S. Environmental Protection Agency [EPA] National Institutes of Environmental Health Sciences [NIEHS] National Toxicology Program [NTP] U.S. Food and Drug Administration [FDA] Tox21 Assay Overview: Compound auto fluorescence often interferes with screening of the compound library against various biological targets and signaling pathways. Some of these compounds may have fluorophoric properties. Such properties may interfere with the assay outputs resulting in false positives and/or negatives. To decrease such complications and ensure the compound activities are relevant in terms of biological response, the Tox21 10K compound library was screened for auto fluorescence. From the fluorophores used as reporter signals in our screening assays, the auto fluorescence equivalencies of compounds against three fluorophores have been evaluated: Triamterene, Fluorescein and Rose Bengal sodium for blue, green and red fluorescence, respectively. The fluorescence intensities were measured using Excitation/Emission wavelengths at 405/460nm, 485/535nm and 540/590nm for blue, green and red labels, respectively. This assay includes the blue fluorescence data.
Tox21 Assay Protocol Summary: 2,000 HepG2 cells in 5 uL of culture medium (MEM containing 10% FBS) per well were dispensed into black wall/clear bottom 1536-well plates using a Multidrop Combi Dispenser (ThermoFisher Scientific, Waltham, MA). The assay plates were incubated overnight at 37 C to allow cell attachment to the well bottom, followed by the transfer of 23 nL compound or DMSO vehicle by a pintool work station (Kalypsys , San Diego, CA). After the assay plates were incubated for 1 hr at 37 C and 5% CO2, fluorescence intensities in the assay plates were measured by an Envision (PerkinElmer, Shelton, CT) plate reader using three labels for measuring blue, green and red fluorescence at […] 460, 535 and 590 nm respectively.
Potency is the fitted concentration of half-maximal effect; tags give direction and shape of the fitted curve or compound fluorescence and quenching.

Which Potency does the source give for `CN1[C@@H]2CC[C@H]1CC(NC(=O)n1c(=O)[nH]c3ccccc31)C2` (stereo not given in full) here?
Its Potency is “inactive”.

With `CSc1ccc(C=O)cc1` as the molecule, how does the Potency read?
The Potency was “inactive”.

For `N#CCN(CC#N)CCN(CC#N)CC#N`, which Potency is on record?
Its Potency is “inactive”.

For `Cc1ccccc1Br`, which Potency is on record?
Its Potency is “inactive”.

Which Potency does the source give for `Cc1nc(-c2ccc(OCC(C)C)c(C#N)c2)sc1C(=O)O` here?
Its Potency is “inactive”.

With `CN(C)CCn1nnnc1SCC1=C(C(=O)O)N2C(=O)[C@@H](NC(=O)Cc3csc(N)n3)[C@H]2SC1` as the molecule, how does the fluorescence, % of fluorescent control read?
The fluorescence, % of fluorescent control was 0.222% [at 18.6 µM].

For `O=C(O)Cc1cc(I)c(Oc2cc(I)c(O)c(I)c2)c(I)c1`, which Potency is on record?
The Potency was “inactive”.

With `CCCCCCCCCCCCCCCCCC(=O)OCCCCCCCCCCCCCC(C)C` as the molecule, how does the Potency read?
The Potency was “inactive”.

For `CCN(CC)S(=O)(=O)c1ccc(C(=O)O)cc1`, which Potency is on record?
The Potency was “inactive”.

Which Potency does the source give for `CC(O)CN(CCCN(C)C)CCCN(C)C` (stereo not given) here?
Its Potency is “inactive”.

For `Nc1cc(C(Cl)=C(Cl)Cl)c(S(N)(=O)=O)cc1S(N)(=O)=O`, which Potency is on record?
Its Potency is “inactive”.

With `C1CCCCCCCCCCC1` as the molecule, how does the fluorescence, % of fluorescent control read?
Its fluorescence, % of fluorescent control is -0.112% [at 18.6 µM].

Which Potency does the source give for `CCCCCN(CCCCC)C(=O)C(CCC(=O)O)NC(=O)c1ccc(Cl)c(Cl)c1` (stereo not given) here?
Its Potency is “inactive”.

For `CCCCCCCCCCCCI`, which Potency is on record?
Its Potency is “inactive”.

Which Potency does the source give for `Nc1cc(N)cc(C(=O)O)c1` here?
Its Potency is “inactive”.

Which Potency does the source give for `c1cc(CN2CCCCC2)cc(OCCCNc2nc3ccccc3s2)c1` here?
The Potency was “inactive”.

Which Potency does the source give for `N#CC1(O)CCCCC1` here?
The Potency was “inactive”.

For `CC(=O)OC(C)(C)C`, which Potency is on record?
The Potency was “inactive”.

Which Potency does the source give for `C=C(C)[C@@H]1CCC2=CC(=O)C[C@@H](C)[C@]2(C)C1` here?
Its Potency is “inactive”.

For `COC(=O)CCCCCCCCC(=O)OC`, which Potency is on record?
The Potency was “inactive”.

Which Potency does the source give for `O=[N+]([O-])c1ccc(Oc2ccc([N+](=O)[O-])cc2)cc1` here?
Its Potency is “inactive”.

For `CC(C)[N+](C)(C)CC(O)COc1cccc2ccccc12` (stereo not given), which Potency is on record?
The Potency was “inactive”.

For `CCCC(C)CO` (stereo not given), which Potency is on record?
The Potency was “inactive”.

Which Potency does the source give for `CCCCC=O` here?
Its Potency is “inactive”.

For `CC(=O)CCc1ccc(O)cc1`, which Potency is on record?
Its Potency is “inactive”.

With `O=C1OC(=O)c2cc([N+](=O)[O-])ccc21` as the molecule, how does the Potency read?
Its Potency is “inactive”.

With `COCCOC(=O)CC#N` as the molecule, how does the Potency read?
The Potency was “inactive”.

For `O=C(O)/C=C/c1ccc(/C=C/C(=O)O)cc1`, which Potency is on record?
The Potency was “inactive”.

Which Potency does the source give for `C[N+](C)(C)CC[N+]1(C)Cc2c(Cl)c(Cl)c(Cl)c(Cl)c2C1` here?
The Potency was “inactive”.

Which Potency does the source give for `CC(C)(C)C(=O)/C=C/c1ccc(Cl)cc1` here?
Its Potency is “inactive”.

Which Potency does the source give for `O=C(O)c1ccccc1S` here?
Its Potency is “inactive”.

For `CCN1CCCC(OC(=O)C(c2ccccc2)c2ccccc2)C1` (stereo not given), which fluorescence, % of fluorescent control is on record?
The fluorescence, % of fluorescent control was 0.0078% [at 18.6 µM].

For `C=CCOc1nc(OCC=C)nc(OCC=C)n1`, which Potency is on record?
Its Potency is “inactive”.

For `NC(=O)Nc1nc2ccccc2[nH]1`, which Potency is on record?
The Potency was “inactive”.

For `CC(C)(C)CC(C)(C)N`, which Potency is on record?
Its Potency is “inactive”.

Which Potency does the source give for `CCCCCC[C@@H](CCC)C(=O)O` here?
The Potency was “inactive”.

With `CCCCc1ccc(N)cc1` as the molecule, how does the Potency read?
The Potency was “inactive”.

With `CCCOc1ccccc1-c1nc2n[nH]nc2c(=O)[nH]1` as the molecule, how does the Potency read?
Its Potency is “inactive”.

With `CCC(C)OC(=O)N1CCCCC1CCO` (stereo not given) as the molecule, how does the Potency read?
The Potency was “inactive”.

For `Nc1ccc2cc(S(=O)(=O)O)ccc2c1`, which Potency is on record?
Its Potency is 31.6 µM [fluorescent] (active).
